Measured values from PubChem BioAssay AID2620 (National Center for Advancing Translational Sciences (NCATS), 2010).
Records with an inconclusive call do not appear. Calls of active or inactive are those of the source. Calls follow the shape of the dose curve; as a rule, active = well fitted curve in the direction sought with a large enough effect; inconclusive = small, poorly fitted or top-dose-only effect, or another doubt; inactive = no such curve, though single readings can be large or run the other way.

Each compound was assayed against Pyruvate kinase PKM (Homo sapiens) (UniProt P14618) (assay: Secondary LDH Assay for Activators of Human Pyruvate Kinase M1 Isoform: for Probe SAR). Conditions: purified hPK-M1, LDH-coupled NADH fluorescence kinetic; series mostly up to 58.2 µM.
Outline: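 Kinetic LDH-coupled read: initial rates from NADH fluorescence loss over 3-6 min, normalized to uninhibited controls. Final conditions 10 nM hPK-M1, 1 uM LDH, PEP 0.1 mM, ADP 4.0 mM, NADH 0.2 mM in Tris-Cl pH 8.0 with KCl and MgCl2.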

Sequence of Pyruvate kinase PKM (Homo sapiens) (P14618 whole entry, looked up, canonical isoform): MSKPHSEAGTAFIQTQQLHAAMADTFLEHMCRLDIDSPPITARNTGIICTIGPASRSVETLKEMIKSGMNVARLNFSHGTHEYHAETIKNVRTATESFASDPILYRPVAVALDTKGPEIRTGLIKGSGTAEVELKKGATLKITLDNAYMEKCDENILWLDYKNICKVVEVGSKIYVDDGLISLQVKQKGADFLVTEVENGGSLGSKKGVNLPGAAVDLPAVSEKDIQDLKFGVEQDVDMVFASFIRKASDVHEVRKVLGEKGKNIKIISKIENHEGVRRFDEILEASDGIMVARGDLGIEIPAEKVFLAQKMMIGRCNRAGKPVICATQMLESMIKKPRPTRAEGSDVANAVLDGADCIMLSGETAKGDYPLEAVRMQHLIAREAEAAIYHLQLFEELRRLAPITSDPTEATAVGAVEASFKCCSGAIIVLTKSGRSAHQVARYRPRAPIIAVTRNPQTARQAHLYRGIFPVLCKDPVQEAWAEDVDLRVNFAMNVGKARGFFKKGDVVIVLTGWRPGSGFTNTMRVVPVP

SMILES	outcome
O=C1CCc2cc(S(=O)(=O)Nc3ccccc3Cl)ccc2N1	inactive
O=C1c2ccccc2C(=O)N1c1nccs1	inactive
Cc1ccc(NS(=O)(=O)c2ccc3c(ccn3C)c2)cc1C	inactive
O=C1c2ccccc2C(=O)N1c1ccc(O)cc1	inactive
O=C1CCc2cc(S(=O)(=O)Nc3ccc(F)cc3)ccc2N1	inactive
Cc1ccc(NS(=O)(=O)c2ccc3c(c2)CCC(=O)N3)cc1	inactive
O=C1c2ccccc2C(=O)N1c1cccc(=O)[nH]1	inactive
Cc1ccc(NS(=O)(=O)c2ccc3c(c2)CCN(C(=O)C(F)(F)F)C3)cc1C	inactive
O=C1CCc2cc(S(=O)(=O)Nc3cccc(F)c3)ccc2N1	inactive
O=C1CCc2cc(S(=O)(=O)Nc3ccncc3)ccc2N1	inactive
Cc1ccc(NS(=O)(=O)c2ccc3c(c2)oc(=O)n3C)cc1C	inactive
Cc1ccc(OC2=NS(=O)(=O)c3ccccc32)cc1	inactive
O=C1CCc2cc(S(=O)(=O)Nc3ccc4c(c3)CCC4)ccc2N1	inactive
O=C1c2ccccc2C(=O)N1c1ccc2ncccc2c1	inactive
Nc1cccc(S(=O)(=O)N2CCCN(S(=O)(=O)c3ccc4c(c3)OCCO4)CC2)c1	inactive
COc1ccc(N2C(=O)c3ccccc3C2=O)cc1	inactive
O=C1c2ccccc2C(=O)N1Cc1ccccn1	inactive
N#Cc1ccc(NS(=O)(=O)c2ccc3c(c2)CCC(=O)N3)cc1	inactive
Cc1ccccc1NS(=O)(=O)c1ccc2c(c1)CCC(=O)N2	inactive
CN=c1nc(-c2ccccc2)n(-c2ccccc2)s1	inactive
CC(=O)Nc1ccc(S(=O)(=O)Nc2ccc(C)c(C)c2)cc1	inactive
O=C1c2ccccc2C(=O)N1c1cccnc1	inactive
Cc1ccc2nc(-c3cccs3)c(Nc3ccccc3)n2c1	inactive
CNc1cc2c(cc1S(=O)(=O)Nc1ccc(C)c(C)c1)CCC(=O)N2	inactive
O=C1c2ccccc2C(=O)N1c1cccc2ncccc12	inactive
O=C1CCc2cc(S(=O)(=O)Nc3ccccn3)ccc2N1	inactive
Cc1ccn2c(NC3CCCCC3)c(-c3ccc(C)o3)nc2c1	inactive
Cc1ccc(NS(=O)(=O)c2cc3c(cc2F)NC(=O)CC3)cc1C	inactive
Cc1ccc(N2C(=O)c3ccccc3C2=O)c(C)c1	inactive
Cc1ccc(NS(=O)(=O)c2ccc3c(c2)n(C)c(=O)n3C)cc1C	inactive
